Screening data (PubChem)
Shown are actives, neighbours in structure and some others; about 0.98% of the full set was active somewhere.
LANA-H2B inh = blocks KSHV LANA binding to histone H2A/H2B; inhibition, % (concentration not given with the values); 0.6% of 320,000 active; Q9QR71; cell-free LANA-H2A/H2B peptide, fluorescence polarization; in the data active = inhibition mostly above about 10%, no sharp cut-off; inactive = mostly below about 6.7%
Keap1-Nrf2 PPI = Keap1-Nrf2 (human) interaction inhibition | Keap1 Kelch-Nrf2 peptide fluorescence polarization, 1536-well | 0.15% of 340,000 active | AID 504523 | Q14145 | inhibition, % at 9.4 µM; in the data active = inhibition above about 12%; inconclusive = no clear call, values can overlap the other calls; inactive = below about 7.3%;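 note: human Keap1 Kelch domain with fluorescein labeled Nrf2 9mer peptide probe; 0% = neutral control wells and 100% = peptide positive control; higher means more block of Keap1 binding to Nrf2 peptide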
Target sequence (Q14145 whole entry, looked up, the tested form may be a part): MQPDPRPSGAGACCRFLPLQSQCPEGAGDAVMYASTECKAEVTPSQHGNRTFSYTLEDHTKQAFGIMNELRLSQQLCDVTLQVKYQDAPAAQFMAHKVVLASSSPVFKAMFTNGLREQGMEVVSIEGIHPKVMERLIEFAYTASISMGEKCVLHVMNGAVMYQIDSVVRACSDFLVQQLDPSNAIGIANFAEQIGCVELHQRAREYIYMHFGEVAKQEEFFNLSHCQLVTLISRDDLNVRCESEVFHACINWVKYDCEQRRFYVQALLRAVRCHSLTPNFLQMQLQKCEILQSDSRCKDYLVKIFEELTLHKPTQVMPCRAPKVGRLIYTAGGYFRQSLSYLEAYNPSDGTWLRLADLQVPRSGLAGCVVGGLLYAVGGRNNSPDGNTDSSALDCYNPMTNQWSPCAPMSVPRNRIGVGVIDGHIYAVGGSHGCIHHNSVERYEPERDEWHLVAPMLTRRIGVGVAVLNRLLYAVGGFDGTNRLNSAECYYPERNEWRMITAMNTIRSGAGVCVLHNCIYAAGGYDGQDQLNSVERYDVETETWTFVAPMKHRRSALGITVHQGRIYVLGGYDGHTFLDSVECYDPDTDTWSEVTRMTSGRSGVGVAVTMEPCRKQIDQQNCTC
LANA DNA inh = inhibitors of KSHV LANA C-terminal domain DNA binding; 0.078% of 340,000 active; inhibition, % at 9 µM; MBP-C-LANA/FAM-LBS DNA binding, fluorescence polarization; AID 504423;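 active = highest replicate inhibition at or above 60% at 9 µM, even if other replicates fall short; inactive = all replicates below 60% inhibition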;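 note: 0% = neutral control wells and 100% = 4 µM acridine orange control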
RTF Ca sens inh = cardiac RTF calcium desensitization. inhibition, % at 7.15 µM. IANBD-labeled cardiac RTF, Ca2+ fluorescence. P19429+P45379. 0.12% of 340,000 active;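 active = inhibition above the mean inhibition of all tested compounds plus 3 SD, cut at about 17% in these data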;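 note: assay run at fixed EC70 calcium of 1.6 mM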
cardiac RTF act = increases calcium sensitivity of human cardiac regulated thin filaments; IANBD-labeled TnC RTF fluorescence at EC20 calcium; 0% EC20 calcium, 100% full calcium; activation, % at 7.2 µM; 0.24% of 340,000 active; P19429+P45379; AID 493008;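 active = activation above the mean over all tested compounds plus 3 SD, cut at about 30% in these data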;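 note: rise in fluorescence read as greater calcium sensitivity of cardiac thin filaments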
Starred values were filed as active, the others as inactive; ? = inconclusive; / = no result given; + = active, no number; ! = not active in a repeat.

SMILES	LANA-H2B inh	Keap1-Nrf2 PPI	LANA DNA inh	RTF Ca sens inh	cardiac RTF act
COCCn1c(=NC(C)=O)sc2cc([N+](=O)[O-])ccc21	-8	0	2	0	0
CCNc1nc(NCC)nc(N/N=C/c2ccc(N(C)C)cc2)n1	65*	-3	0	-7	-1
O=[N+]([O-])c1ccccc1N/N=C/c1c[nH]c2ccccc12	-7	-2	1	11	-13
C=CCN(CC=C)S(=O)(=O)c1ccc(C(=O)Nc2nnc(COC)o2)cc1	1	-6	-1	11	4
COc1cc2cc(CCCOC(=O)c3ccc4c(c3)OCO4)oc(=O)c2cc1OC	-3	0	-2	9	1
COCCCn1c(=O)/c(=C\c2ccc(OC(F)F)c(OC)c2)s/c1=C(/C#N)C(N)=O	29*	6	8	-12	9
CC(C)(CNc1ccc(S(=O)(=O)C(F)(F)F)cc1[N+](=O)[O-])N1CCOCC1	27*	1	1	4	-2
Cc1ccc(CNC(=O)C2CCN(S(=O)(=O)c3ccc4c(c3)CC(C)N4C(=O)C3CCC3)CC2)o1 (configuration not stated)	0	-4	0	-3	-6
Cc1c(N(C)C)c(=O)n(-c2ccccc2)n1C	42*	-1	-1	-13	1
CC(NC(=O)COC(=O)c1ccc([N+](=O)[O-])o1)c1ccccc1 (configuration not stated)	-10	0	108*	0	4
CCCCc1nnc(NC(=O)C(C)Sc2nc(C)cc(=O)[nH]2)s1 (configuration not stated)	12*	-1	-1	-3	2
CCOc1cc(S(=O)(=O)NC2CCCCCC2)ccc1F	22*	0	2	-10	0
Cc1n[nH]c(=O)c2c(NC(=O)CSc3nnc(-c4ccco4)n3C)oc(C)c12	92*	-1	0	-3	-2
Cc1cc(Oc2ccc(C)c(Cl)c2)nc(SCC(=O)c2ccccc2)n1	16*	-2	0	-20	4
O=C(Nc1ccc2c(c1)OCCO2)c1ccccc1F	-4	1	-1	0	5
Cc1ccc(C2C(C#N)=C(N)Oc3cc(N)ccc32)cc1 (configuration not stated)	1	-4	1	1	-10
Cc1ccc(O)c(-c2cc(C(=O)Nc3ccc(S(=O)(=O)Nc4nccc(C)n4)cc3)[nH]n2)c1	78*	-2	0	-9	0
O=C(C1CCCN(S(=O)(=O)c2cccc3cccnc23)C1)N1CCN(c2ccc(F)cc2)CC1 (configuration not stated)	25*	-1	0	-1	9
Cc1ccc(-c2ccc(/C=C(\C#N)C(N)=S)n2C)cc1	26*	0	1	-3	2
Cc1ccc(NC(=O)O/N=C/c2ccc(F)cc2)cc1	3	-3	1	-6	37*
O=C(NCc1cccc(F)c1)c1cccc2c1C(=O)c1ccc(N3CCC(Cc4ccccc4)CC3)cc1S2(=O)=O	4	6	17	-221	178*
CCO[C@H]1OC(C(=O)NCc2nc3ccccc3[nH]2)=C[C@@H](C2CCCCC2)[C@@H]1CCCO	18*	-4	-1	-6	6
COCCn1c(=NC(=O)/C=C/c2ccccc2)sc2cc(NC(C)=O)ccc21	1	0	-1	-35	33*
CCOC(=O)CCCCCC(=O)Nc1ccc2c(c1)CC(=O)N([C@@H](C)CO)C[C@H](C)[C@@H](CN(C)C(=O)Nc1ccc3c(c1)OCO3)O2	-3	-4	3	-20	-5
COc1ccc(O)c(/C=C2/SC(=S)N(Cc3ccccc3)C2=O)c1	10	-2	-3	-56	81*
SMILES	LANA-H2B inh	Keap1-Nrf2 PPI	LANA DNA inh	RTF Ca sens inh	cardiac RTF act
Cc1ccccc1OCC(=O)N/N=C/c1ccccn1	27*	-2	2	4	6
COc1ccc(NC2CCCN(C(=O)CCN3CCCC3=O)C2)cc1 (configuration not stated)	4	-2	0	-7	-6
COc1cccc(/C=C2\SC(=S)N(C(C(=O)O)c3ccccc3)C2=O)c1OC (configuration not stated)	-3	-1	0	5	-2
CC(=O)c1ccc(NC(=S)Nc2ccc(Br)c(Cl)c2)cc1	36*	-4	-1	-1	2
O=[N+]([O-])c1ccc(N/N=C/c2ccc[nH]2)cc1	+	-7	-2	-7	-13
CC(=O)N1c2ccc(S(=O)(=O)N3CCCC3C(=O)Nc3ccc(C)cc3)cc2CC1C (configuration not stated)	4	4	-2	-7	-4
CSc1nc(N)nc2c1ncn2CC(=O)NCCCN1CCCC1=O	-2	0	0	-4	-5
CCCCOC(=O)C(C#N)c1nc2ccccc2nc1N1CCOCC1 (configuration not stated)	8	-8	3	-3	-2
NC(=O)c1sc2nc3c(c(-c4ccco4)c2c1N)CCC3	1	-1	1	4	-7
CCC(/C=C1\Oc2ccc(OC)cc2N1C)=C\c1sc2ccccc2[n+]1CCCS(=O)(=O)[O-]	/	-2	1	-11	77*
CCCN1CCN(C(=O)c2ccc(Sc3ccc(C)cc3)c(NC(C)=O)c2)CC1	8	-1	-1	-10	-3
O=[N+]([O-])c1ccc(NN=Cc2cccc([N+](=O)[O-])c2)cc1	/	4	1	5	-3
Cc1c(C=O)c(=O)n(-c2ccccc2)n1C	5	-3	1	2	2
COc1cc2c3nnc(-c4ccc(F)cc4)c-3cn(Cc3cccc(F)c3)c2cc1OC	-24	1	17	-63	49*
COc1cc2ccccc2cc1C(=O)Nc1nccs1	20*	-4	1	-1	8
Cc1ccc(Cl)cc1N1CCN(C(=O)C2CCN(S(=O)(=O)c3cnc[nH]3)CC2)CC1	2	-6	1	-6	7
Cc1noc(C)c1COc1ccc(C(=O)OCC(=O)Nc2ccc(S(N)(=O)=O)cc2)cc1	1	1	1	-9	-2
CCCn1c(N)c(C(=O)CSc2nnc3ccccn23)c(=O)n(C)c1=O	/	-3	0	-3	-1
CCOC(=O)c1c(C)n(C)c2ccc(O)c(CN3CCN(C)CC3)c12	-2	4	-1	4	11
CC(C)NC(=S)NC1(C)CCS(=O)(=O)C1 (configuration not stated)	-4	-5	-3	-16	-3
